Results filed as inconclusive are left out. The source made the active and inactive calls. Unless noted, calls follow the shape of the dose curve; as a rule, active = well fitted curve in the direction sought with a large enough effect in the repeat runs; inconclusive = weak or mixed curves; inactive = no such curve, though single readings can be large; an effect the other way counts as inactive or inconclusive.
Columns and labels:
[1] = qHTS assay to identify small molecule antagonists of the glucocorticoid receptor (GR) signaling pathway - cell viability counter screen (AID 720693); also: nearly all actives have a fitted effect of over 55% in size
[2] = qHTS assay for identifying genotoxic compounds that show differential cytotoxicity against isogenic chicken DT40 cell lines with known DNA damage response pathways - wild type cell line (AID 743012); also: nearly all actives have a fitted effect of over 60% in size; also: potency is read from the fitted curve at half-maximal effect
Summary of the method: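 Parental DNA repair-proficient DT40 cells, 300 per well, were pre-incubated ~0.5 h at 37 C/5% CO2, pin-dosed with compounds in DMSO, then incubated 40 h. Viability was read as CellTiter-Glo luminescence after 30 min at room temperature.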

[3] = qHTS assay for identifying genotoxic compounds that show differential cytotoxicity against isogenic chicken DT40 cell lines with known DNA damage response pathways - Rev3 mutant cell line (AID 743014); also: nearly all actives have a fitted effect of over 55% in size; also: potency is read from the fitted curve at half-maximal effect
[4] = qHTS assay for identifying genotoxic compounds that show differential cytotoxicity against isogenic chicken DT40 cell lines with known DNA damage response pathways - Rad54/Ku70 mutant cell line (AID 743015); also: nearly all actives have a fitted effect of over 60% in size; also: potency is read from the fitted curve at half-maximal effect
[5] = qHTS assay to identify small molecule antagonists of the androgen receptor (AR) signaling pathway - cell viability counter screen (AID 743033; also: nearly all actives have a fitted effect of over 45% in size)
[6] = qHTS assay to identify small molecule antagonists of the androgen receptor (AR) signaling pathway using the MDA cell line - cell viability counter screen (AID 743041; also: nearly all actives have a fitted effect of over 45% in size)
Summary of the method: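 MDA-kb2 AR-luc cells (MMTV-luciferase, AR/GR responsive) treated with compounds plus R1881 agonist for 16 h at 37C. CellTiter-Fluor added at 15.5 h; fluorescence read after 30 min in the same wells.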

[7] = qHTS assay to identify small molecule antagonists of the thyroid receptor (TR) signaling pathway - cell viability counter screen (AID 743064); also: nearly all actives have a fitted effect of over 50% in size; also: potency is read from the fitted curve at half-maximal effect
Summary of the method: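 In-well cytotoxicity read by CellTiter-Fluor (30 min, 37 C) following 23.5 h exposure of GH3 cells bearing a TRE-luciferase sensor. Compounds were added alongside 1 nM (final) T3 to drive TR transactivation.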

[8] = qHTS assay to identify small molecule antagonists of the thyroid receptor (TR) signaling pathway (AID 743065); also: nearly all actives have a fitted effect of over 55% in size; also: potency is read from the fitted curve at half-maximal effect
Summary of the method: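 GH3.TRE-Luc rat pituitary cells (two TREs driving luciferase) were dosed with compound, then stimulated with 1 nM T3 (final) for 23.5 h at 37 C. ONE-Glo luminescence was the read-out, with CellTiter-Fluor fluorescence as the cytotoxicity counter-screen.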

[9] = test system: thyroid hormone receptor (rat, GH3 cells); assay: qHTS assay to identify small molecule agonists of the thyroid receptor (TR) signaling pathway (AID 743066; calls by dose curve)
[10] = biological target: Estrogen receptor (Homo sapiens) (UniProt P03372); assay: qHTS assay to identify small molecule antagonists of the estrogen receptor alpha (ER-alpha) signaling pathway (AID 743069; active = well fitted curve in the direction sought with a large enough effect in the signal ratio in the repeat runs, not every such curve was filed as active; the % refers to the signal ratio)
Chain of Estrogen receptor (Homo sapiens) (P03372 whole entry, looked up): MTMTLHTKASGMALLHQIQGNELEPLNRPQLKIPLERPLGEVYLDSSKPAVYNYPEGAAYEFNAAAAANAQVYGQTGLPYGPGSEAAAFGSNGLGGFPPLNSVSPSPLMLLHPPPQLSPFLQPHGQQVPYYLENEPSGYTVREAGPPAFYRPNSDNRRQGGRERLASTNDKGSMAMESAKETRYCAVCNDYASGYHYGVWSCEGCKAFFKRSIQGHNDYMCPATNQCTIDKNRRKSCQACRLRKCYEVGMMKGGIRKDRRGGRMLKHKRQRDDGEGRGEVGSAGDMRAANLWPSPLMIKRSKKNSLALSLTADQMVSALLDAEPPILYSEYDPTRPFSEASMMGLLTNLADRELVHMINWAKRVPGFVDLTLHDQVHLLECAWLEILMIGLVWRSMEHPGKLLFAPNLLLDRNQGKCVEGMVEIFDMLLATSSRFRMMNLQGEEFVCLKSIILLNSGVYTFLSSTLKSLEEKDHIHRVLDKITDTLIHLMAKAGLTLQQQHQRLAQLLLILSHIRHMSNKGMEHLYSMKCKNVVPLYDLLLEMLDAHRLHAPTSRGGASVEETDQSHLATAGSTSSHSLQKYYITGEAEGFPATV
Summary of the method: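 HEK293 ER-alpha-UAS-bla GripTite cells, held overnight in 2% charcoal-stripped FBS, 5,000 cells/well, preincubated 4 h, then compound plus 17beta-estradiol for 18 h at 37C. Beta-lactamase read by LiveBLAzer B/G FRET substrate, 2 h at room temperature.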

[11] = qHTS assay to identify small molecule antagonists of the estrogen receptor alpha (ER-alpha) signaling pathway - cell viability counter screen (AID 743074; calls by dose curve;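 also: HEK293 cells carrying ER-alpha-UAS-bla reporter stimulated with 17beta-estradiol; nearly all actives have a fitted effect of over 45% in size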)
[12] = biological target: Estrogen receptor (Homo sapiens) (UniProt P03372); assay: qHTS assay to identify small molecule agonists of the estrogen receptor alpha (ER-alpha) signaling pathway (AID 743075; calls by dose curve)
[13] = biological target: Estrogen receptor (Homo sapiens) (UniProt P03372); assay: qHTS assay to identify small molecule agonists of the estrogen receptor alpha (ER-alpha) signaling pathway using the BG1 cell line (AID 743079); also: nearly all actives have a fitted effect of over 20% in size
[14] = qHTS assay to identify small molecule antagonists of the estrogen receptor alpha (ER-alpha) signaling pathway using the BG1 cell line (AID 743080; calls by dose curve;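 also: BG1 cells stimulated with 17beta-estradiol alongside compound; series mostly up to about 70 µM; nearly all actives have a fitted effect of over 25% in size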)
Summary of the method: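 Endogenous full-length ER-alpha in BG1-Luc-4E2 cells drives a stably integrated 4×ERE luciferase gene; compounds were tested against 17beta-estradiol over 21.5 h, with luminescence and multiplexed viability fluorescence recorded.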

[15] = qHTS assay to identify small molecule antagonists of the estrogen receptor alpha (ER-alpha) signaling pathway using the BG1 cell line - cell viability counter screen (AID 743081);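 also: compound given together with 17beta-estradiol as the ER stimulus; series mostly up to about 70 µM; nearly all actives have a fitted effect of over 45% in size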
Aromatase (Homo sapiens) = Aromatase (Homo sapiens) (UniProt P11511); assay: qHTS assay to identify aromatase inhibitors (AID 743083); also: series mostly up to about 70 µM; nearly all actives have a fitted effect of over 55% in size
Chain of Aromatase (Homo sapiens) (P11511 whole entry, looked up): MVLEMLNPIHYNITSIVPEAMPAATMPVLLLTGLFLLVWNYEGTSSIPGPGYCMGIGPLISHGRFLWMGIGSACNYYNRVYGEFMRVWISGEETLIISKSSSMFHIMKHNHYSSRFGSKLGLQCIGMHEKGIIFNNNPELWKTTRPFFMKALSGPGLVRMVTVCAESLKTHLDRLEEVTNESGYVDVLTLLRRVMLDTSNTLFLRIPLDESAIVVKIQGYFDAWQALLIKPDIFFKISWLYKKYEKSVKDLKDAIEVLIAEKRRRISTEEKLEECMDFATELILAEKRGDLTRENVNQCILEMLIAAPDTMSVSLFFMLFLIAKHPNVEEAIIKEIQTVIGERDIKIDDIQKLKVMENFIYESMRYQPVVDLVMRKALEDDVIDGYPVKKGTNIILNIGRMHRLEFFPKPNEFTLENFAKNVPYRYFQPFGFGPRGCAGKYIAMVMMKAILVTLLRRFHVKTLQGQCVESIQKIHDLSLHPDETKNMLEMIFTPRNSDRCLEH

[16] = qHTS assay to identify aromatase inhibitors - cell viability counter screen (AID 743084)
[17] = biological target: Androgen receptor (Homo sapiens) (UniProt P10275); assay: qHTS assay to identify small molecule agonists of the androgen receptor (AR) signaling pathway (AID 743036; active = well fitted activation curve with a large enough effect in the signal ratio in the repeat runs, with a control signal flat, not every such curve was filed as active; the % refers to the signal ratio)
Chain of Androgen receptor (Homo sapiens) (P10275 whole entry, looked up): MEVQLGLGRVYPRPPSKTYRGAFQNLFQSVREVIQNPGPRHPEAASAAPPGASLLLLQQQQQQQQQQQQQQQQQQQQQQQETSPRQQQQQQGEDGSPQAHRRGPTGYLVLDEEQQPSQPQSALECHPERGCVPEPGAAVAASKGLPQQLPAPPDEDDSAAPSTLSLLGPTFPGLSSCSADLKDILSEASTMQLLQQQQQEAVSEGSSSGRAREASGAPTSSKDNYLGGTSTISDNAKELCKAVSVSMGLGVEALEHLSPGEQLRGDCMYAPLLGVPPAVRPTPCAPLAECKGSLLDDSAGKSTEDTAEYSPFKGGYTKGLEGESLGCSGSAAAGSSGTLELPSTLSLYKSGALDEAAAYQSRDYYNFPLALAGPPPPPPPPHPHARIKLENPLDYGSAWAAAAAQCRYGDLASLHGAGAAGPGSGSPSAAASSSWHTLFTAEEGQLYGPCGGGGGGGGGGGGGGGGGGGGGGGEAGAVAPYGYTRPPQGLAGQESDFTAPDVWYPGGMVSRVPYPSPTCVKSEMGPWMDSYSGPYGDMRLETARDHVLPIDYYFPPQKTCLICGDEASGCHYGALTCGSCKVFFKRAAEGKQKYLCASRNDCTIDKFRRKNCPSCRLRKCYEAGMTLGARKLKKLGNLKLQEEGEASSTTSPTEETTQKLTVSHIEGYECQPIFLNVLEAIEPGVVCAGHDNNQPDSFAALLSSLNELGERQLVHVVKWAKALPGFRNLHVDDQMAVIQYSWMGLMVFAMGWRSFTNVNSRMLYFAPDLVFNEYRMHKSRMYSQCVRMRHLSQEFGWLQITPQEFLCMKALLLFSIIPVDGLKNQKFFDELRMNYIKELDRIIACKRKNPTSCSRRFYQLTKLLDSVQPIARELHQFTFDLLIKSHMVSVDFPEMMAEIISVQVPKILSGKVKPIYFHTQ
Summary of the method: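 Activation was read as beta-lactamase FRET signal from LiveBLAzer B/G substrate, added for 2 h at room temperature. Before that, GeneBLAzer AR-UAS-bla GripTite (HEK293) cells had 16 h compound exposure at 37C.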

[18] = biological target: Androgen receptor (Homo sapiens) (UniProt P10275); assay: qHTS assay to identify small molecule antagonists of the androgen receptor (AR) signaling pathway using the MDA cell line (AID 743042; also: nearly all actives have a fitted effect of over 55% in size)
Summary of the method: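 MDA-kb2 breast carcinoma cells carrying MMTV-luciferase (AR/GR responsive) were co-treated with compounds and the agonist R1881 for 16 h at 37C. Inhibition read as ONE-Glo luminescence; CellTiter-Fluor fluorescence measured in parallel for cytotoxicity.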

[19] = biological target: Androgen receptor (Homo sapiens) (UniProt P10275); assay: qHTS assay to identify small molecule antagonists of the androgen receptor (AR) signaling pathway (AID 743035; active = well fitted inhibition curve with a large enough effect in the signal ratio in the repeat runs, not every such curve was filed as active; the % refers to the signal ratio)
Summary of the method: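 HEK293 cells stably carrying a UAS-driven beta-lactamase reporter (AR-UAS-bla GripTite) were plated for 4 h at 37C, then given compound and the agonist R1881 and incubated 16 h. Reporter activity was read by LiveBLAzer B/G FRET fluorescence after 2 h at room temperature.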

Measured: Potency

O=C1C=CC(=O)O1
not listed: [17] | [18] | [19]
inactive: all other assays above

C=CCCC=C
not listed: [17] | [18] | [19]
inactive: all other assays above

C[C@@H](N)C(=O)O
not listed: [10] | [12] | [13] | [14] | [19]
inactive: all other assays above

Cc1cc(S(=O)(=O)O)c(N)cc1Cl
inactive: all assays above

CN(C)Cc1ccccc1
not listed: [10] | [12] | [13] | [14]
inactive: all other assays above

CCN(CC)CC1CCCCN1CC(=O)N1c2ccccc2C(=O)Nc2cccnc21 (stereo not given)
not listed: [17] | [18] | [19]
inactive: all other assays above

N#Cc1ccc(C(c2ccc(C#N)cc2)n2cncn2)cc1
not listed: Aromatase (Homo sapiens)
inactive: all other assays above

NNS(=O)(=O)c1ccc(Oc2ccc(S(=O)(=O)NN)cc2)cc1
active: [3] 27.3 µM
not listed: [17] | [18] | [19]
inactive: all other assays above

COC(C)CCO (stereo not given)
not listed: [10] | [12] | [13] | [14]
inactive: all other assays above

CCC(=O)Nc1ccc(O)cc1
not listed: [17] | [18] | [19]
inactive: all other assays above

C=CCc1cc(OC)c(O)c(C(=O)NCCO)c1
not listed: [17] | [18] | [19]
inactive: all other assays above

C=CCCCCCCCCO
not listed: [17] | [18] | [19]
inactive: all other assays above

CN1CCN(C2=Nc3cc(F)ccc3Cc3ccccc32)CC1
active: [2] 11.9 µM | [3] 8.41 µM | [4] 23.7 µM | [7] 11.9 µM | [8] 13.3 µM
not listed: [13]
inactive: all other assays above

CCOC(=O)NCCC[Si](OCC)(OCC)OCC
not listed: [17] | [18] | [19]
inactive: all other assays above

CCCCCCCCCC#N
not listed: [17] | [18] | [19]
inactive: all other assays above

CC1=C2[C@H](/C=C(\C)C(=O)O)CC[C@@H](C)[C@H]2CC1
not listed: [10] | [13] | [19]
inactive: all other assays above
